In the library only some 4.1% were active in any assay of this set; here they are far more common.
rCAG binder: binds r(CAG) RNA repeats; inhibition, % at 3 µM; r(CAG) RNA repeat, TO-PRO-1 dye displacement fluorescence; 370,000 tested, 1.3% active;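 active = inhibition above the plate cutoff, the mean of all test compounds on that plate plus 3 SD, cut at about 35% in these data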;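 note: 0% = DMSO alone and 100% = 100 µM mitoxantrone as full dye displacement; higher means more dye released from RNA so lower well fluorescence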
PRMT1 FP inh: inhibitors of human PRMT1; recombinant PRMT1, activity-based probe fluorescence polarization; AID 652257; inhibition, % at 2.79 µM; 370,000 tested, 1.3% active; Q99873;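 active = inhibition above about 21% made by adding two undisclosed values, limit read from the data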
UHRF1 MBD2 ctr: blocks human UHRF1 binding to methylated DNA; UHRF1 binding to methylated oligo, TR-FRET; inhibition, % at 4.4 µM; 370,000 tested, 0.75% active; in the data active = inhibition above about 21%;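 note: UHRF1 SRA domain binding a hemimethylated CpG hairpin DNA probe; 0% = median of test compound wells and 100% = reference inhibitor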
Target sequence (Q96T88 whole entry, looked up, the tested form may be a part): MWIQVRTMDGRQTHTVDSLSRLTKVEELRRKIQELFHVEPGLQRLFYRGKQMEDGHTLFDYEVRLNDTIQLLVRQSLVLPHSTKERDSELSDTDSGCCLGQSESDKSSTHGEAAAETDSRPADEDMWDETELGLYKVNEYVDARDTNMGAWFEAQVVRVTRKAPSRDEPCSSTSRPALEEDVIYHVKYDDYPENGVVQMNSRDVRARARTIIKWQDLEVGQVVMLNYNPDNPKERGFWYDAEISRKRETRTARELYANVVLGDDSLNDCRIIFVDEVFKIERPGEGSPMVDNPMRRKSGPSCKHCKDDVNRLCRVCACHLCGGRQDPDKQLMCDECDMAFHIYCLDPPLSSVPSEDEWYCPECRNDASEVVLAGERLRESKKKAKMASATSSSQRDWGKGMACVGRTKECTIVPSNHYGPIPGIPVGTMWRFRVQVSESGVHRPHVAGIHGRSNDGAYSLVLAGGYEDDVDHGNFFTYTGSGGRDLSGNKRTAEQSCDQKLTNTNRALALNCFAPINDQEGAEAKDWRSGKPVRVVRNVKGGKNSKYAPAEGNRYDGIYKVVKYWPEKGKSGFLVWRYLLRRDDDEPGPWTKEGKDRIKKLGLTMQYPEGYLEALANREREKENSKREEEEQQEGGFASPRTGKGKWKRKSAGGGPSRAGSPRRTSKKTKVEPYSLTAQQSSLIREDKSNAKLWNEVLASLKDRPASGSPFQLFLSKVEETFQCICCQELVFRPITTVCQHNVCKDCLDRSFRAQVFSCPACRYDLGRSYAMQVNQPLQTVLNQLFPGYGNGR
MBD2 DNA inh: inhibitors of human MBD2 binding to methylated oligonucleotide; TR-FRET; inhibition, % at 4.4 µM; 370,000 tested, 0.31% active; AID 686964; in the data active = inhibition above about 13%
ABHD5-PLIN5 inh: inhibitors of human ABHD5-perilipin-5 interaction; Q00G26+Q8WTS1; Split G. princeps luciferase complementation, luminescence, 4 h; inhibition, % at 4 µM; 360,000 tested, 0.78% active;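 active = inhibition above the mean inhibition across every tested compound plus 3 SD, cut at about 22% in these data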;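 note: 0% = DMSO only wells and the 100% control is not disclosed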
LEDGF integ inh: blocks HIV-1 LEDGF/p75-dependent DNA integration. TR-FRET IN-LEDGF/p75 DNA integration, Eu/Cy5. inhibition, % at 3.7 µM. 370,000 tested, 0.64% active. AID 743269;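 active = inhibition above the screen-wide mean plus 3 SD, cut at about 13% in these data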;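 note: signal is the Cy5 over europium emission ratio at 671 and 618 nm; 0% = plate median of compound wells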
rCAG binder conf: r(CAG) RNA repeat binding, confirmation. shares compounds with rCAG binder. TO-PRO-1 dye displacement fluorescence. inhibition, % at 3 µM. 4,300 tested, 70% active;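 active = inhibition above a per-plate cutoff, the mean inhibition of sample wells plus 3 SD, cut at about 35% in these data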;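 note: loss of TO-PRO-1 fluorescence as compound displaces dye from 1x1 AA loop RNA; 0% = DMSO only wells and 100% = 100 µM mitoxantrone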
DNA CAG counter: disrupts DNA CAG TO-PRO-1 complex, flagging rCAG hits; shares compounds with rCAG binder; d(CAG) DNA oligo TO-PRO-1 dye displacement, fluorescence; inhibition, % at 3 µM; 4,300 tested, 94% active; AID 652068;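 active = inhibition above its plate's cutoff, the mean test-well inhibition plus 3 SD, cut at about 4.8% in these data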;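 note: 0% = DNA dye mix with DMSO and 100% = 100 µM mitoxantrone; hits displace the dye from DNA and so lower well fluorescence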
* = called active by the depositor.

`CCCCC(NC(=O)Cc1c(C)c2cc3c(-c4ccccc4)coc3c(C)c2oc1=O)C(=O)O` (configuration not stated) gave rCAG binder 36.9*, PRMT1 FP inh 1.7, UHRF1 MBD2 ctr -0.4, MBD2 DNA inh 0.8, ABHD5-PLIN5 inh -6.7, LEDGF integ inh 7.2, rCAG binder conf 65.1* and DNA CAG counter 24.0*.
For Cc1[nH]n(-c2ncc(-c3ccccc3)s2)c(=O)c1C(c1ccc(Cl)cc1)C(C#N)C#N (configuration not stated) the results were rCAG binder 45.6*, PRMT1 FP inh 6.0, UHRF1 MBD2 ctr -4.8, MBD2 DNA inh -3.9, ABHD5-PLIN5 inh -0.7, LEDGF integ inh -3.1, rCAG binder conf 80.6* and DNA CAG counter 48.5*.
For Cc1c(CCC(=O)NCCC(=O)O)c(=O)oc2c(C)c3oc4c(c3cc12)CCCC4 the results were rCAG binder 41.9*, PRMT1 FP inh 1.0, UHRF1 MBD2 ctr 1.5, MBD2 DNA inh 1.5, ABHD5-PLIN5 inh -1.5, LEDGF integ inh -0.8, rCAG binder conf 38.2* and DNA CAG counter 10.3*.
Screening O=S(=O)(c1ccc(CN2CCOCCOCCN(Cc3ccc(S(=O)(=O)C(F)(F)F)cc3)CCOCC2)cc1)C(F)(F)F returned PRMT1 FP inh -2.7, UHRF1 MBD2 ctr -0.3, MBD2 DNA inh 1.4 and LEDGF integ inh 1.0.
For CCOc1ccc(C(=O)Oc2cc(C)[nH]c(=O)c2[N+](=O)[O-])cc1 the results were rCAG binder 73.9*, PRMT1 FP inh 4.1, UHRF1 MBD2 ctr -0.6, MBD2 DNA inh 5.7, ABHD5-PLIN5 inh 0.0, LEDGF integ inh 1.1, rCAG binder conf -0.1 and DNA CAG counter -0.6.
Screening CCN(CC)CC(O)COc1ccc2c(c1)c(C(C)=O)c(C)n2-c1ccccc1 (configuration not stated) returned rCAG binder 1.5, PRMT1 FP inh -1.8, UHRF1 MBD2 ctr 1.9, MBD2 DNA inh -1.0, ABHD5-PLIN5 inh 6.4 and LEDGF integ inh -0.6.
CC(C)c1[nH]nc2c1C(c1ccc3c(c1)OCO3)NC2=O (configuration not stated) was read as rCAG binder 3.9, PRMT1 FP inh -0.7, UHRF1 MBD2 ctr -0.5, MBD2 DNA inh 1.3 and LEDGF integ inh -1.4.
`CC(C)CNC(=O)c1ccccc1NC(=O)Nc1ccccc1` gave rCAG binder 7.5, PRMT1 FP inh -2.2, UHRF1 MBD2 ctr -4.1, MBD2 DNA inh 4.6, ABHD5-PLIN5 inh 4.0 and LEDGF integ inh -1.1.
Screening C=CCn1c(Cc2cccs2)nnc1SCC(=O)Nc1ccc(C)cc1 returned rCAG binder 0.9, PRMT1 FP inh 3.3, UHRF1 MBD2 ctr 1.3, MBD2 DNA inh 9.2 and LEDGF integ inh -0.4.
COc1ccc(CN(C)S(=O)(=O)c2nnc(NC(=O)c3cccc(F)c3)s2)cc1 was read as rCAG binder 41.2*, PRMT1 FP inh 0.8, UHRF1 MBD2 ctr -0.5, MBD2 DNA inh 3.4, ABHD5-PLIN5 inh -6.9, LEDGF integ inh -2.6, rCAG binder conf 63.8* and DNA CAG counter 25.4*.
CS/C(Nc1cc(Cl)ccc1Cl)=C(/C#N)C(=O)c1ccco1 was read as rCAG binder 47.4*, PRMT1 FP inh 5.7, UHRF1 MBD2 ctr -0.5, MBD2 DNA inh 6.7, ABHD5-PLIN5 inh -4.8, LEDGF integ inh 0.2, rCAG binder conf 32.8 and DNA CAG counter 5.7*.
`COc1cc(-c2nnc(SCC(=O)NN=Cc3c[nH]c4ccccc34)n2-c2ccccc2)cc(OC)c1OC` gave rCAG binder 11.5, PRMT1 FP inh 2.4, UHRF1 MBD2 ctr 1.2, MBD2 DNA inh -3.1 and LEDGF integ inh -1.2.
`COc1ccccc1-n1c(SCC(=O)Nc2cccc3ccccc23)nc(O)cc1=O` gave rCAG binder 48.2*, PRMT1 FP inh 5.5, UHRF1 MBD2 ctr 0.1, MBD2 DNA inh -0.5, ABHD5-PLIN5 inh -13.4, LEDGF integ inh 1.9, rCAG binder conf 19.9 and DNA CAG counter 9.0*.

Assay outcomes: PubChem BioAssay, The Scripps Research Institute Molecular Screening Center
